Measured values as given in ChEMBL document CHEMBL3988442, “University of Dundee, Small-Polar-MMV Screening Library” (2021).

Columns and labels:
[1] = target: T1, Aspartate--tRNA(Asp/Asn) ligase (Mycobacterium tuberculosis (strain ATCC 25618 / H37Rv)) (UniProt P9WFW3); experiment: Assay for Asp RNA synthetase-1 from Mycobacterium tuberculosis; type: functional; set-up: scale not given: direction of the effect not stated beside the values; conditions: 30 µM; further: in the data most compounds retested in dose-response had high values
T1 sequence (whole entry): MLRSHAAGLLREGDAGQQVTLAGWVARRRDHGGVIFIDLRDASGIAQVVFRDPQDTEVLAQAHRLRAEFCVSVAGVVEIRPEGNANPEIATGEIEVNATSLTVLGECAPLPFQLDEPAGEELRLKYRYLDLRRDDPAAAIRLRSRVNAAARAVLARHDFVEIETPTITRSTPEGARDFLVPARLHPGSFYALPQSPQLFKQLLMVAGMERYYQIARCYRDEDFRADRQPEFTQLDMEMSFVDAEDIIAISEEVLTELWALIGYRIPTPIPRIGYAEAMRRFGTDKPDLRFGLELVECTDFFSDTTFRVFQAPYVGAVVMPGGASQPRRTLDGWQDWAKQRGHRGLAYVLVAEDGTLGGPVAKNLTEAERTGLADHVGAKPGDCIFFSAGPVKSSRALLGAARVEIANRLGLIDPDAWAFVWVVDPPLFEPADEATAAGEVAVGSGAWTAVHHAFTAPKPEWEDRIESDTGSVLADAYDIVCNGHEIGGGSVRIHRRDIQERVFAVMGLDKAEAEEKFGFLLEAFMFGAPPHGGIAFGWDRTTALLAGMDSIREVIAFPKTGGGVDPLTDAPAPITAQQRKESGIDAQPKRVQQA

[2] = target: Shiga toxin 2 (Escherichia coli O157:H7) (UniProt P09385+P09386); experiment: E. coli 0.157:H7 Shiga Toxin SOP - stx2 screening assay; type: functional; set-up: scale not given: direction of the effect not stated beside the values; conditions: 30 µM

Compound	Percent Effect [1] [%]	Percent Effect [2] [%]
COc1cccc(CC2CN(C3CCN(C(C)=O)CC3)CCO2)c1 (stereo not drawn)	-4.28	-26
Cc1ccc(-c2nnc(CN3CCc4cnc(C)nc4C3)o2)cc1	2.13	-61
Clc1ccc(OCCCN2CCN(c3cnccn3)CC2)cc1	1.06	-6.97
Cc1nccn1CC1CCCN1S(=O)(=O)Cc1ccon1 (stereo not drawn)	-2.34	-23.9
CCCn1c(C)cc(C(=O)CN2C(=O)c3ccccc3CS2(=O)=O)c1C	0.257	-23.8
O=C(NCCCN1CCOCC1)Nc1cnc2cc(Cl)ccc2c1O	1.35	-13.4
Cc1ccc(CNC(=O)CN2CCN(CC(O)C3CC3)CC2)cc1 (stereo not drawn)	1.21	-15.5
COc1ccc(C(=O)N2CCC(Nc3ccc(C)nn3)CC2)c(F)c1	4.79	-6.61
COCCN(C)CCN1CC2(CCN(C(=O)C3CCOC3)CC2)OC1=O (stereo not drawn)	-1.75	-24.2
COc1ccc(CN2CCC3(CC2)CCN(c2ncccn2)CC3)cc1	2.89	-0.95
Cc1nc(C)n(CC2CCCN(Cc3nc(C4CC4)no3)C2)n1 (stereo not drawn)	4.92	7.13
O=C(NCCCn1cccn1)C1(c2ccc(Br)cc2)CC1	0.575	8.42
CCc1cnc(N2CC3(CCN(C(=O)c4ccoc4)C3)C2)nc1	-4.49	-30.6
COCC(C)(O)CNC(=O)COc1ccccc1OC (stereo not drawn)	-4.69	-2.25
COc1ccc(C(=O)N2CCCC2c2ccco2)cc1OC (stereo not drawn)	-3.37	-11.3
CNC(=O)c1ccc(C2CN(C(=O)COC)CCO2)nc1 (stereo not drawn)	5.69	1.8
CC(=O)Nc1nc(C(=O)Nc2ccc(N3CCCCC3)nc2)cs1	1.12	-46.3
Cn1cc(Cl)cc1C(=O)N1CCCN(Cc2cccs2)CC1	-5.24	19.8
Cc1nn(-c2ccccc2)nc1C(=O)N1CCCC1c1cnn(C)c1 (stereo not drawn)	2.1	18.4
Cc1ccccc1CNc1nc(O)cc(C2CC(=O)N(C)C2)n1 (stereo not drawn)	-2.9	0.153
Cc1cnc(CN(C)C2CCN(Cc3ccccc3C#N)C2)o1 (stereo not drawn)	-4.54	-34.4
Cc1ccc(-c2nc(CNCCn3cccn3)cs2)o1	-0.233	13
CN(C)CCO[C@@H]1CC[C@H]2[C@H]1OCCN2C(=O)COc1ccccc1	1.51	-12.1
CC(=O)N(Cc1noc(C2CC2)n1)C1CCN(Cc2nccn2C)C1 (stereo not drawn)	-4.37	12.9
O=C(NCc1nnc2n1CCCC2)N1CCc2ccccc2C1	1.56	-5.06
Cc1cc2ccccc2n1CCC(=O)NCc1ncc[nH]1	-0.164	4.66

Compound	Percent Effect [1] [%]	Percent Effect [2] [%]
NS(=O)(=O)CCNC(=O)c1ccc(-c2ccc(F)cc2)cc1F	16.3	-53.6
Cc1cnc(CN(C)CC2CCCN2c2cccnn2)cn1 (stereo not drawn)	2.77	7.46
Cc1cnn(CC2CN(Cc3nnc(-c4occc4C)o3)CCO2)c1 (stereo not drawn)	2.04	12.3
COc1ccccc1S(=O)(=O)N1CCC(Oc2cccnn2)CC1	-2.24	-12.5
COCCNC(=O)c1ccc(C)c(-n2cccc2)c1	-0.779	-6.48
Cc1noc(Cl)c1CCC(=O)N1CCN(c2ncccn2)CC1	-3.2	36
Cc1nc(N2CCCC2)nc2c1CCN(C(=O)CC1CC1)CC2	-1.6	-20.8
Cc1ccc(-c2nc(CN3CCn4c(nnc4C4CC4)C3)cs2)o1	-4.03	-88.7
COCCNc1ccc(CNC(=O)Nc2cn[nH]c2)cc1	-0.4	-2.17
COCc1cc(NCc2cc(F)ccc2F)n2nccc2n1	7.1	-13.4
CNc1snc(C)c1C(=O)N1CCCC(n2ccnc2C(C)C)C1 (stereo not drawn)	1.51	3.71
O=S(=O)(C1CC1)N1CCC2(COCc3cnc(N4CCOCC4)nc32)C1 (stereo not drawn)	-2.06	-56.7
CCc1nc(C2CCCN(C(=O)c3cn(C)nc3C)C2)no1 (stereo not drawn)	-7.17	-20.7
CC(C)(C)c1nnc(CN2CCn3c(nnc3C3CC3)C2)o1	8.8	-5.14
CC(NC(=O)N(C)Cc1ccc(Cl)s1)c1ccccn1 (stereo not drawn)	-2.02	-6.3
CCN1CC(C(=O)N2CCC(Oc3ccccc3C)CC2)CC1=O (stereo not drawn)	-1.25	-32.1
CC(C)COCC(NC(=O)c1ccccn1)c1ccco1 (stereo not drawn)	-1.2	28
CCc1cccc(OCC(=O)N2CCCC(n3cncn3)C2)c1 (stereo not drawn)	-0.88	26
COc1cnc(N2CCC(Oc3ccccc3OC)(C(=O)O)CC2)nc1	-1.16	-0.671
COCC(=O)N1CCN(C(=O)c2scnc2C)CC1	-5.75	-11
COC(=O)c1ccc(N2CCN(C(=O)c3ccncc3)C(C)C2)cc1 (stereo not drawn)	-2.26	-11.4
CC(C)CN1C[C@H]2CCN(c3ncccn3)CC[C@H]2S1(=O)=O	2.71	-33
CC(C)n1ncc2c1NC(=O)CSC2C(C)(C)C (stereo not drawn)	-2.73	-13.8
Cc1ccc(CN2CCCC23CCN(S(=O)(=O)c2ccccc2)C3)o1 (stereo not drawn)	4.14	3.29
CCc1nccn1C1CCCN(C(=O)c2ccc3[nH]c(=O)[nH]c3c2)C1 (stereo not drawn)	-9.98	-46.4
Cc1cccc(-n2cc(C(=O)N3CCn4c(C)nnc4C3)nn2)c1	-2.42	-92.9

Compound	Percent Effect [1] [%]	Percent Effect [2] [%]
COc1ccc(-c2nc(CN3CCc4c(ncn4C)C3)cs2)cc1	-3.7	-71.2
CCS(=O)(=O)N1CCc2c(CN(C)Cc3ccco3)cncc2C1	-0.0582	-1.96
COCC1c2c(cnn2CC2CC2)CCN1Cc1cccs1 (stereo not drawn)	-0.524	0.46
CCn1ncc2c1CCCC2NCC1=Cc2ccccc2OC1 (stereo not drawn)	4.82	-23.2
Cc1nn(C)c(C)c1C(=O)N1CCOCC1CC(=O)c1ccco1 (stereo not drawn)	1.17	-5.88
CC(=O)N1CCC(C(=O)c2cc(C)cnc2N)CC1	0.75	-6.78
Cc1ccccc1C1(C(=O)NCCN2CCCC2)CCOCC1	11.1	12.4
Cc1nn(C)c(Cl)c1C1CCCN1C(=O)c1nccnc1N (stereo not drawn)	-0.929	22.4
CSc1ccc(NS(=O)(=O)c2cnn(C)c2)cn1	1.57	-7.54
CC(C)c1nccn1C1CCCN(C(=O)c2ccc3[nH]nnc3c2)C1 (stereo not drawn)	-3.89	-22.6
Cc1nn(-c2ccccc2)c(C)c1CNC1CCc2ncnn2C1 (stereo not drawn)	-2.94	4.77
CN(C)C(=O)N1CCOCC2(CCN(c3ccccn3)C2)C1 (stereo not drawn)	1.11	-15.4
CSc1ccc(S(=O)(=O)N2CCCCC2CCNC(C)=O)cc1 (stereo not drawn)	7.57	-4.85
Cc1cnn(CC2CCCCN2Cc2nnc(-c3ccco3)o2)c1 (stereo not drawn)	11.6	2.18
Cc1ccc(NS(=O)(=O)c2cc3c(c(C(=O)O)c2)OCCO3)c(F)c1	-2.58	-5.6
Cc1nc(C)n(CC2CCCN(c3ncnc4c3CCC4)C2)n1 (stereo not drawn)	2.14	15.3
O=C(NCCn1ccc(-c2ccncc2)n1)c1ccncc1	1.52	-65.9
Cc1cccc(-c2nc(CN3CCc4cnc(C)nc4C3)no2)c1	4.76	6.99
CCn1cc(N2Cc3nc(N4CCOCC4)ncc3C2=O)cn1	-3.92	-20.5
CC(C)C(=O)N1CCN(Cc2cc(-c3ccncc3)nn2C)CC1	0.491	-50.3
CN(C)C(=O)C1CN(Cc2cscn2)CCN(S(C)(=O)=O)C1 (stereo not drawn)	0.521	-12.3
CNC(=O)c1cccnc1Oc1ccccc1	-3	8.4
CCn1cc2c(n1)C(COC)CN(C(=O)COc1ccccc1C)C2 (stereo not drawn)	2.12	3.11
CN(C)C(=O)CNC(=O)c1ccc(Cl)cc1F	-6.71	-8.79
Cc1ccc(CNC(=O)N2CCN(Cc3ccsc3)CC2)n1C	0.896	-31.3
Cc1nc(CN2CCC3(CCCN(Cc4cnn(C)c4)C3)C2=O)cs1 (stereo not drawn)	-3.23	-23.7

Compound	Percent Effect [1] [%]	Percent Effect [2] [%]
Cc1nccnc1N1CCC2(CCCN(C3CCOCC3)C2=O)C1 (stereo not drawn)	-1.21	-27.2
CCN(Cc1cccc2c1OCO2)C(=O)NC1CC1	-0.162	-11
O=C(CC1CC1)N1CCC2(CC1)CN(c1ncccn1)CCO2	-1.87	5.46
Cc1cc(NC(=O)NCCc2cccs2)n(C)n1	1.39	-38.4
CC(C)Oc1ncccc1CNC(=O)N1CCC1c1ccccc1 (stereo not drawn)	0.589	-9.32
O=C(c1ccc(OCC2CC2)nc1)N1CCCC(n2cncn2)C1 (stereo not drawn)	1.48	-39.7
O=C(NCC1CCN(Cc2ccsc2)CC1)NC1CC1	4.04	-10.9
O=C1NCCN1C1CCCN(Cc2coc(-c3ccc(F)cc3)n2)C1 (stereo not drawn)	-2.94	-27.1
CN1CCOC(CNCc2cccc(OCC(F)(F)F)c2)C1 (stereo not drawn)	-2.34	2.68
CCOC(C)c1nc(CN2CCC(CNC(C)=O)CC2)cs1 (stereo not drawn)	-2.51	3.11
Cc1cc(C(=O)NCCN2CCCC(C)C2)nn1C (stereo not drawn)	-4.16	11.8
CCCc1noc(CCC(=O)N2CCCC2c2noc(C3CC3)n2)n1 (stereo not drawn)	-2.66	6.31
CC(NC(=O)N(C)Cc1ccsc1)c1ccc2c(c1)NC(=O)CO2 (stereo not drawn)	-2.41	18.1
CC1(C)OCC(CNC(=O)c2cnn(-c3ccc(Cl)cc3)c2N)O1 (stereo not drawn)	2.4	47.4
O=C(c1cc(Cl)c2c(c1)OCO2)N1CCCC(n2ccnc2)C1 (stereo not drawn)	-1.93	4.72
CN1CCOC(CNCc2coc(-c3cccs3)n2)C1 (stereo not drawn)	3.28	-17.6
CC(NC(=O)C1=NN(C)C(=O)CC1)c1ccc(Cl)cc1Cl (stereo not drawn)	-11.1	-19.3
Cc1noc2ncc(C(=O)NCC3CCN(C(C)C)C3)cc12 (stereo not drawn)	1.08	17.2
O=C(NCC1OCCc2cn(CC3CC3)nc21)c1ccsc1 (stereo not drawn)	-3.57	-12.1
O=S(=O)(N1CCCC1)N1CCCCC1CCc1ccccc1 (stereo not drawn)	1.42	10.8
Cc1ccc(-n2nnc(CC(=O)N3CCOCC3)c2C)cc1	2.26	-28
CC(C)NC(=O)C(c1ccccc1)N1CCn2c(nnc2C2CC2)C1 (stereo not drawn)	-1.48	13
CCc1ccc(C(=O)O)cc1S(=O)(=O)Nc1ccc(F)c(C#N)c1	4.35	-1.93
COCCN1C(=O)C[C@H]2[C@H]1CCN2Cc1ccc(OC)cc1	6.6	-4.38
COCCNC(=O)C(C)n1cc(Br)cn1 (stereo not drawn)	9.87	-44.4
C=Cc1ccc(C(=O)N2CCCC(Nc3ccc(F)cc3)C2)cc1 (stereo not drawn)	-0.502	-4.33
